Data from ChEMBL document CHEMBL4513216, “Probing the Open Global Health Chemical Diversity Library for Multistage-Active Starting Points for Next-Generation Antimalarials” (ACS Infect Dis, 2020).
Among all 65,000 compounds or so, about 2,100 (3.2%) showed an effect of 50% or more. The median lay at about -52%. This is one part of a sample in which strong results are shown more often than they occur.

Tested on: Plasmodium falciparum
Test: Screen against P. falciparum Asexual Blood Stage (ABS), at 5uM
Assay type: functional, Dd2
Details: tested at 5 uM

Row | SMILES | INHIBITION
1 | Cc1nc(CN2CCC3(C2)CN(C(=O)c2conc2C)C3)cs1 | -65.1%
2 | CCC(C(=O)N1CCCSCC1)N1CCCC1=O (centres undefined) | -76.1%
3 | O=C(O)CN1CCC(F)(F)C2(CCN(c3ccccn3)C2)C1 (centres undefined) | -77.3%
4 | CN1CCN(Cc2ccco2)Cc2cccnc21 | -15.8%
5 | Cc1ccc(C2(CN3CCN(Cc4cnc(C)n4C)CC3)CC2)cc1 | 95.4%
6 | COCCN1CCN(Cc2ccncc2)c2ncccc2C1 | 6.88%
7 | CC(Cn1cccn1)NCCS(=O)(=O)c1ccccc1 (centres undefined) | -87.3%
8 | Cc1oncc1C(=O)N1CC[C@H]2[C@H]1CCN2Cc1ccccn1 | -23.4%
9 | Cc1ccc([C@]2(O)CC[C@H]3CN(Cc4cc(C)c(O)c(C)c4)C[C@H]32)nc1 | 74.6%
10 | O=C(CN1CCCC(c2ccn[nH]2)C1)Nc1nc2c(s1)CCC2 (centres undefined) | 89.2%
11 | CNc1cc(C)nc(NCc2cc(C)cc3c(C)c(C)[nH]c23)n1 | 92%
12 | CCN1CCN(c2ccc(F)cc2C(C)NCc2ccncc2)CC1 (centres undefined) | 72.4%
13 | c1ccc(N2CC3(CCN(Cc4cccnc4)C3)C2)nc1 | -13.8%
14 | c1ccc(CCN2C[C@@H]3OCCN(c4ncccn4)[C@@H]3C2)cc1 | -64.6%
15 | CCCN(C(=O)c1cccnc1)c1nc2c(s1)CCc1c-2cnn1C | 82.4%
16 | CCN(CC)CCN1CCO[C@H]2[C@@H](OCc3ccncc3)CC[C@@H]21 | -18.1%
17 | CC(=O)N1CCCC(c2ccc(N3CCN(C)CC3)cn2)C1 (centres undefined) | -0.837%
18 | CC(=O)NC(C)C(=O)NCc1ccc(N2CCNC(=O)C2)cc1 (centres undefined) | -4.19%
19 | CC(C)(C)n1cc(C(=O)O)c(-c2ccc(F)cc2F)n1 | -86.4%
20 | COCCN(C)C[C@@H]1CCC[C@@H]2CN(Cc3ccc(OC)nc3)C[C@@H]21 | 79.6%
21 | c1ccc(CN2CCOC3CNCC[C@H]32)cc1 (some centres undefined) | 23.5%
22 | Cc1cccc(CN2C[C@@H]3COC[C@]3(COc3cccnc3)C2)n1 | -77.5%
23 | Cn1cc(CN2CC[C@]3(C[C@H](Oc4ccccn4)CO3)C2)cn1 | -20.3%
24 | COc1ccc2[nH]c(CNc3cc(C4CCNCC4)nc(C)n3)cc2c1 | 84.1%
25 | CC(=O)C1(c2ccccc2)CCN(C(=O)c2ccc3nnnn3c2)CC1 | -106%
26 | C[C@@H]1CN(Cc2ccco2)CCN1C(=O)Cc1ccccc1F | -154%

Row | SMILES | INHIBITION
27 | c1ccc(NC[C@@H]2CCC[C@@H]3CN(Cc4csnn4)C[C@@H]32)nc1 | 62%
28 | CN(Cc1ccccc1)c1ncccc1CNC1CN2CCC1CC2 (centres undefined) | 62.6%
29 | COc1ccc(-c2ccccc2CCN)c(OC)c1 | 81.6%
30 | CCOCCN1C[C@H](C(=O)Nc2cccnc2)[C@@H]2CCO[C@@H]2C1 | -9.46%
31 | Cc1ccc([C@]2(O)CC[C@H]3CN(Cc4ccncc4)C[C@H]32)nc1 | -23.8%
32 | CC(C)Nc1nc2c(c(NC3CC3)n1)CCN(Cc1nccn1C)CC2 | 76.1%
33 | O=C(C1CCCC1)N1C[C@H]2CNC[C@H]2C1 | -5.05%
34 | c1cncc(OC[C@@H]2CCC[C@@]23CNCCO3)c1 | 67%
35 | O=C(Nc1cccnc1)[C@@H]1C[C@H]2OCC[C@H]2N(Cc2nccs2)C1 | -80.7%
36 | CC(NCC1CCN(CCO)CC1)c1ccc(C(F)(F)F)cc1 (centres undefined) | 89.1%
37 | Cc1cnccc1CN1CC[C@H](Oc2cccc(F)c2)[C@@](C)(O)C1 | 80.2%
38 | c1cnn(C[C@@H]2C[C@@H]3CN(CC4CC4)CC[C@@H]3N2c2nccs2)c1 | 89.9%
39 | O=C1N(Cc2cccc(Cl)c2)CCC12CCCNC2 (centres undefined) | 80.7%
40 | CC(C)c1cc(N(C)Cc2cc(C3CC3)on2)n2nccc2n1 | 80.3%
41 | CC(C)c1nccc([C@H]2C[C@@H]3CCN(Cc4ccco4)C[C@H]3O2)n1 | -19.7%
42 | CC(N)C(=O)N1CCC(Oc2cccc(C(F)(F)F)c2)CC1 (centres undefined) | 76.6%
43 | CN(C)CCCN(C)C1CCN(c2cccc(-c3cscn3)c2)CC1 | 81.2%
44 | CCOCC(O)CN1CCN(C(=O)Cc2cccc(Cl)c2)CC1 (centres undefined) | -87.1%
45 | CCN(C)c1nccc(N2CCN[C@H]3CS(=O)(=O)C[C@H]32)n1 | -58.4%
46 | C[C@H]1C[C@@H]2CCN(Cc3ccco3)C[C@H]2O1 | -32%
47 | CN(C)[C@@H]1CN(C(=O)Cc2cccc(F)c2)[C@@H]2CCCO[C@H]12 | 24.8%
48 | CN(C)c1ncc2c(n1)C1(CCN(CC3CC3)C1)COC2 (centres undefined) | -2.79%
49 | Cc1cnn(CCNCc2nccn2Cc2ccccc2)c1 | 83%
50 | CC(NCC1CCN(CCO)CC1)c1ccc(F)c(Cl)c1 (centres undefined) | 84.1%
51 | CCS(=O)(=O)NC[C@]12COC[C@H]1CN(Cc1ccncc1)C2 | -65.2%
52 | CC(C)Nc1cc(-c2c[nH]nc2C2CCN(C(=O)C3CC3)C2)ccn1 (centres undefined) | 80.9%

Row | SMILES | INHIBITION
53 | Cc1ccccc1C1(CN)CCCCC1 | 91%
54 | Cc1cc(CN2CCN(C(=O)Cc3ccccc3F)CC2)on1 | -206%
55 | CO[C@H]1CCN(Cc2cccc(C)n2)[C@@H]2CN(Cc3cccnc3)C[C@H]12 | 70.4%
56 | COC1CCC[C@@H]2CN(Cc3csc(C)n3)C[C@H]12 (some centres undefined) | 24.8%
57 | Oc1ccc(Cl)cc1CNCc1ccccc1Cl | 76.4%
58 | CC(C)N(C)Cc1cncc2c1CCN(CC(=O)N(C)C)C2 | -31.3%
59 | O=C1NC2(CCNCC2)CC1c1ccccc1 (centres undefined) | -129%
60 | CN1CCO[C@H]2CN(C(=O)c3ccncc3F)C[C@H]21 | -54.5%
61 | Cc1csc([C@@H]2C[C@@H]3CCN(Cc4cc(C)on4)C[C@H]3O2)n1 | -19.3%
62 | CO[C@@H]1CC[C@H]2[C@H]1OCCN2Cc1ccccn1 | -64.6%
63 | Fc1ccc2[nH]c(C3CCCN3Cc3c[nH]cn3)nc2c1 (centres undefined) | 81%
64 | Cn1cc(CN2CCC3(CC2)C(=O)Nc2ccccc23)cn1 | -74.2%
65 | Fc1ccc(COCC2CCN(Cc3ccccn3)CC2)cc1 | 78.8%
66 | Cc1c(C)n(CC(O)CN2CCC(C)CC2)c2c(Cl)cccc12 (centres undefined) | 83%
67 | CCS(=O)(=O)NC[C@]12COC[C@H]1CN(Cc1cccnc1OC)C2 | -27.6%
68 | CCC[C@H]1CN(S(=O)(=O)c2c(C)noc2C)C[C@@H]1N | 82.5%
69 | Cc1cn2c(n1)C(CNCc1ccc(C)s1)CCC2 (centres undefined) | 91.1%
70 | COc1cccc(CC(C)NC(=O)NCCNC(C)=O)c1 (centres undefined) | -47.5%
71 | Cc1cc(CN2C[C@@H]3COC[C@]3(CNC(=O)c3ccco3)C2)no1 | -65.1%
72 | CC(C)C[C@H](N)COc1cccc(F)c1Oc1cccc(Cl)c1 | 85.5%
73 | Cc1nc(CCN)cc(N2CCC(O)(c3ccc(Cl)cc3)CC2)n1 | 91.7%
74 | CO[C@H]1COCCN(Cc2c[nH]c3ccccc23)C1 | -48.4%
75 | Cc1cc(N(C)CCOc2ccccc2F)nc(N)n1 | 85.3%
76 | Fc1ccc2[nH]c3c(c2c1)CCN1C(c2ccncc2)N2CCC31CC2 (centres undefined) | 89.6%
77 | Fc1ccc2c(c1)C1(CCNCC1)CC2NC1CC1 (centres undefined) | 83%
78 | COc1cc2nc(NCc3scnc3C)nc(N)c2cc1OC | 89.8%

Row | SMILES | INHIBITION
79 | Cc1cc(S(=O)(=O)NCC2CNCCOC2)c(C)cc1Cl (centres undefined) | 75.4%
80 | Cc1nc(-c2cc(Cl)c3c(c2)CC(CN)O3)c[nH]1 (centres undefined) | 83.7%
81 | CN1CCN(C(=O)Cc2ccc(S(=O)(=O)C(F)F)cc2)CC1 | -85.3%
82 | c1cnc(N2CCCC3(COCCN(CC4CC4)C3)C2)nc1 (centres undefined) | 37.4%
83 | Cc1ccc(CN2CCC3(CC2)CC3CN(C)Cc2cccnc2)o1 (centres undefined) | 70.8%
84 | O=C(CCN1CCCC1c1cccc2c1OCCO2)N1CCCCC1 (centres undefined) | 73.2%
85 | CNCCc1nc2cc(F)ccc2[nH]1 | -61.7%
86 | Cc1nc(CN2CCCC(CCc3ccccc3C(F)(F)F)C2)no1 (centres undefined) | 45.9%
87 | Cc1c(C(=O)O)nnn1Cc1cccc(C(F)(F)F)c1 | -66.5%
88 | CC(C)NC(=O)CN1CCSC2(CCCCC2)C1 | -66.6%
89 | O=C(Cc1ccccc1)N1CCC2(CCN2Cc2ccc(F)cc2)C1 (centres undefined) | -12.1%
90 | COc1cccc([C@@H]2CCN(Cc3cn(C)c4ccccc34)C[C@H]2O)c1 | 78%
91 | Cc1ccsc1CNCC1CCCN1c1cccnn1 (centres undefined) | 78.8%
92 | Cc1cccc(CNC(CN2CCN(C)CC2)c2ccccc2)c1 (centres undefined) | 83.5%
93 | CCOc1ccc(Br)cc1C1CCCCN1 (centres undefined) | 78.2%
94 | Cc1nc2sccn2c1CN(CCCN(C)C)Cc1ccco1 | 86.2%
95 | CCN1C[C@H]2[C@@H](C1)N(c1ncc(F)cn1)CC[C@H]2OC | 35.7%
96 | CN1CCC(O)(CNCc2ccc(F)c(C(F)(F)F)c2)CC1 | 83.3%
97 | OCc1csc(N2CCCC(COc3cccc(F)c3)C2)n1 (centres undefined) | 81.2%
98 | COc1ccc2c(ccn2CCN)c1 | 26.1%
99 | CCc1cc(N2CCNCC2)n2nc(C)c(C)c2n1 | -115%
100 | Cc1ncsc1CN1C[C@@H](OCc2ccccn2)[C@H]2OCCC[C@H]21 | -244%
101 | O=C(N[C@@H]1CN(Cc2ccccn2)[C@@H]2COC[C@@H]21)C1CCC1 | -89.5%
102 | c1cncc(CN2CCO[C@H]3[C@H](OCCN4CCCC4)CC[C@@H]32)c1 | -68.3%
103 | c1cncc(OC[C@]23COC[C@H]2CN(C2CCC2)C3)c1 | -4.29%
104 | Cc1oc(-c2ccco2)nc1CC(=O)N1CCN(C2CCC2)CC1 | -14.4%
